The record followed here is PubChem BioAssay (NCATS).

Experiment [1] concerns Zika virus NS2B-NS3 protease. In words: Primary screen GU AMC qHTS for Zika virus inhibitors (AID 1347154). Further: nearly all actives have a fitted effect of over 70% in size. Further: potency means the concentration at half of the fitted maximal effect.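 On activity change, negative = inhibition: 0% = no-inhibitor control and -100% = no-enzyme control.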 The essentials: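 Fluorogenic AMC-substrate cleavage by noncovalent NS2B-NS3 protease complex (25 nM, pH 8.0 Tris buffer with Tween 20) followed for 15 minutes at room temperature (~20% conversion). Percent inhibition from ex340/em450 signal change, fitted by 4-parameter Hill equation.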
In general terms: Quantitative high-throughput screening tests each substance at several concentrations.

Experiment [2] in a line: Primary qHTS for small molecule stabilizers of the endoplasmic reticulum resident proteome: Secreted ER Calcium Modulated Protein (SERCaMP) assay (AID 1508630). Further: potency means the concentration at half of the fitted maximal effect. On activity change, negative = inhibition: on the % scale 0 is the no-effect control and ±100 the full control effect. The essentials: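 The SH-SY5Y reporter protocol was run at 3 concentrations up to 38.3 uM (primary) or 11 concentrations (follow-up): 16 h compound, 100 nM thapsigargin for 4 h, then extracellular luciferase luminescence.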

For experiment [3], the target named is Cytochrome P450 1A2 (Homo sapiens) (UniProt P05177). Description: p450-cyp1a2 (AID 410; calls by dose curve; further: potency means the concentration at half of the fitted maximal effect). In outline:
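20nM CYP1A2, 100uM Luciferin-ME (=Km), 100mM KPO4; cpd 10 min RT; +NADPH regen, 60 min RT; stop/detect 20 min; luminescence. Normalized to furafylline 57 uM = full inhibition.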

The target of experiment [4] is Glucocorticoid receptor (Homo sapiens) (UniProt P04150). In words: GR-EFC Redistribution (AID 451; calls by dose curve; further: potency means the concentration at half of the fitted maximal effect). Particulars: CHO-K1 GR-EFC translocation, beta-gal luminescence, 2 h. In outline: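 Translocation of GR-ED fusion to nuclear EA restores b-gal, read by luminescence after 1 h room-temperature detection. Engineered CHO-K1 biosensor cells, 1,000/well, exposed 2 h at 37 C to titrations up to 46 uM final.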

The target in experiment [5] is Mitogen-activated protein kinase 10 (Mus musculus) (UniProt Q61831). Description: JNK3 AlphaScreen Assay (AID 530; active means well fitted curve in either direction with a large enough effect, not every such curve was filed as active;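 further: kinase came from lysate of stimulated human HepG2 cells; signal reports phosphorylation of biotinylated GST-cJun 1-79 at Ser73 with 10 µM ATP; on the % scale 0 is the no-effect control and ±100 the full control effect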). The essentials:
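Kinase buffer: 20 mM Tris-HCl pH 7.6, 10 mM MgCl2, 1 mM DTT, 0.1 mM Na3VO4, 0.01% Tween-20; ATP 10 uM. Substrate biotin-GST-cJun(1-79), enzyme from activated HepG2 lysates. Detection by Ser73 phospho-antibody AlphaScreen.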
Background: In Alpha technology, singlet oxygen from a donor bead excites a nearby acceptor bead.

Experiment [6] has as its target Cytochrome P450 3A4 (Homo sapiens) (UniProt P08684). Description: qHTS Assay for Activators of Cytochrome P450 3A4 (AID 885). Further: nearly all actives have a fitted effect of over 65% in size. The essentials: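 Human CYP3A4 dealkylates Luciferin-PPXE to luciferin, which luciferase detection converts to light. Substrate was at its KM (25uM), buffer 200mM KPO4, reaction 60 min at RT.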
For experiment [7], the target named is Ubiquitin carboxyl-terminal hydrolase 1 (Homo sapiens) (UniProt O94782). In words: Inhibitors of USP1/UAF1: Pilot qHTS (AID 504865).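 Further: rhodamine fluorescence freed from ubiquitin-rhodamine substrate followed over time; top concentration of the series differs between compounds; on the % scale 0 is the no-effect control and ±100 the full control effect; nearly all actives have a fitted effect of over 35% in size.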 The essentials: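 USP1/UAF1 complex at 1 nM preincubated 15 min at room temperature with compound, then Ub-Rho substrate added at 150 nM final. Fluorescence (480/540 nm) read kinetically in 50 mM HEPES pH 7.8, 0.5 mM EDTA, 1 mM TCEP, 0.1 mg/ml BSA, 0.01% Tween-20.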

The target in experiment [8] is DNA dC->dU-editing enzyme APOBEC-3G (Homo sapiens) (UniProt Q9HC16). Description: qHTS for inhibitors of Vif-A3G interactions: Validation (AID 588379). Further: 0% is about no effect. In outline: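 Yellow fluorescence (Ex 488, Em 500-530) of Vif-coexpressing HeLa A3G-eYFP cells, scanned by Acumen cytometer, reports blocked A3G degradation. Cells plated at 700/well overnight at 37 deg C before compound addition, then a further overnight compound incubation at 37 deg C.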

The nature of experiment [9]: qHTS Assay for Lipid Storage Modulators (AID 1519; calls by dose curve; on activity change, negative = inhibition: on the % scale 0 is the no-effect control and ±100 the full control effect). Particulars: Drosophila S3 cells, BODIPY lipid droplet/cell ratio, laser cytometry, cells loaded with oleic acid. In outline:
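Cells seeded at 5,000 per well were treated with compounds over a concentration series and loaded with oleic acid (400 uM, as added). Lipid droplet fluorescence (488 nm excitation, 500-530 nm channel) was read by laser-scanning cytometry and normalized to 20 uM Triacsin C.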

Results filed as inconclusive are left out. Calls of active or inactive are those of the source. Unless noted, the call rests on the fitted dose curve; in most records, active means well fitted curve in the direction sought with a large enough effect; inconclusive means small, poorly fitted or top-dose-only effect, or another doubt; inactive means no such curve, though single readings can be large; an effect the other way counts as inactive or inconclusive. Where a SMILES comes first, the peptide text is derived from it. Some results are limits rather than exact numbers.

Sequence of Ubiquitin carboxyl-terminal hydrolase 1 (Homo sapiens) (O94782 whole entry, looked up): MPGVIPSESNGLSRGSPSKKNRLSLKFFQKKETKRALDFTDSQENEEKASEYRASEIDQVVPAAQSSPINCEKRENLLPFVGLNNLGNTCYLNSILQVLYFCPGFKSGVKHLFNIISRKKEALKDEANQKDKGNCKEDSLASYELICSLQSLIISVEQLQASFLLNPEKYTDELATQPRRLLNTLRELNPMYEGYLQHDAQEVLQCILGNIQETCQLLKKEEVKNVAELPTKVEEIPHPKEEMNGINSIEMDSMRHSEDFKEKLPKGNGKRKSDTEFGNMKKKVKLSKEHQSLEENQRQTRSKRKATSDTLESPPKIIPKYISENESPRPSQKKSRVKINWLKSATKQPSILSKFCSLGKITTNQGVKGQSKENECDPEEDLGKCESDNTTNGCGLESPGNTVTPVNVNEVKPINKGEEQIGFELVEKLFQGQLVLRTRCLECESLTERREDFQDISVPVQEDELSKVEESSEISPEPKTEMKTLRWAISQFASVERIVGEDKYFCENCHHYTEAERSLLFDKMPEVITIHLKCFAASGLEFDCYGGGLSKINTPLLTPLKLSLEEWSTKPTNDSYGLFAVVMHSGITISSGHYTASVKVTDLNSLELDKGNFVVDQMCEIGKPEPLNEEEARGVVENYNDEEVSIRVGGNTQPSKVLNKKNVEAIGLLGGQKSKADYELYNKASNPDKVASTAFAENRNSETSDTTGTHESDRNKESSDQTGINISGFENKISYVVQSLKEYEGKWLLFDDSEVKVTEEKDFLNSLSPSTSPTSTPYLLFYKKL
Sequence of Cytochrome P450 3A4 (Homo sapiens) (P08684 whole entry, looked up): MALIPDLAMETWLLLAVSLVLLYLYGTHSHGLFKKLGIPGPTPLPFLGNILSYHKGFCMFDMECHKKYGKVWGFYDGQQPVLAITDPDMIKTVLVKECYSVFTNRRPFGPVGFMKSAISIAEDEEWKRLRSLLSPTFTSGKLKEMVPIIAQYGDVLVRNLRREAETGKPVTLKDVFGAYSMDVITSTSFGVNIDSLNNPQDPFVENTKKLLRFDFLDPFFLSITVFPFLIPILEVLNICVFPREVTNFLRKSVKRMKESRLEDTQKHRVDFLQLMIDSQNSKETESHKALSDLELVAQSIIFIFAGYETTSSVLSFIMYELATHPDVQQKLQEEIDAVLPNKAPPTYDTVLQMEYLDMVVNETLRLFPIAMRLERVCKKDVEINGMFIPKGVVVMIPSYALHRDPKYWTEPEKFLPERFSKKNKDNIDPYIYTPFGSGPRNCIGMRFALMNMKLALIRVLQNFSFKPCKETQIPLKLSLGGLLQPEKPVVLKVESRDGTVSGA
Sequence of Glucocorticoid receptor (Homo sapiens) (P04150 whole entry, looked up, the tested form may be a part): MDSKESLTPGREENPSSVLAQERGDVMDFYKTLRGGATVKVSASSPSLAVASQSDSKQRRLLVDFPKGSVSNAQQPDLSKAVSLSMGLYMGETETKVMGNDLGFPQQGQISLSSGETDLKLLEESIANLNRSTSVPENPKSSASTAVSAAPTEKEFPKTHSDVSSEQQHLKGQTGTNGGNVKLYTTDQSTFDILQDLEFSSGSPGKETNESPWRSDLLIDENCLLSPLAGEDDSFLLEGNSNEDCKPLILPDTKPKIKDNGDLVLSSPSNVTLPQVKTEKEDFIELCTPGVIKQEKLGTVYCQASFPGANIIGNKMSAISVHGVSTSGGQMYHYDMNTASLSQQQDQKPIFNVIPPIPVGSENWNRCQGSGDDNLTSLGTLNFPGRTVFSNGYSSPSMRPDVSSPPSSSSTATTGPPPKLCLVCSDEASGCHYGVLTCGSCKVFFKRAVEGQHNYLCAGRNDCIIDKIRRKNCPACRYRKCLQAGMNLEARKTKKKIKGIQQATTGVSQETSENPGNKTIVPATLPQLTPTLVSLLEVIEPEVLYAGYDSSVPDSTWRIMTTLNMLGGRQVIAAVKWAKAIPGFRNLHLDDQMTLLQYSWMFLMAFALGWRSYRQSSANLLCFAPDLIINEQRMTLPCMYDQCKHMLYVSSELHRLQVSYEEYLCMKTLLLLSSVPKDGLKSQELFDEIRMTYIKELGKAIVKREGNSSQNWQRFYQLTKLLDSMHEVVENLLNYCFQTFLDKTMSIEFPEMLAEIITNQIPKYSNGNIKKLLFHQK
Sequence of Cytochrome P450 1A2 (Homo sapiens) (P05177 whole entry, looked up): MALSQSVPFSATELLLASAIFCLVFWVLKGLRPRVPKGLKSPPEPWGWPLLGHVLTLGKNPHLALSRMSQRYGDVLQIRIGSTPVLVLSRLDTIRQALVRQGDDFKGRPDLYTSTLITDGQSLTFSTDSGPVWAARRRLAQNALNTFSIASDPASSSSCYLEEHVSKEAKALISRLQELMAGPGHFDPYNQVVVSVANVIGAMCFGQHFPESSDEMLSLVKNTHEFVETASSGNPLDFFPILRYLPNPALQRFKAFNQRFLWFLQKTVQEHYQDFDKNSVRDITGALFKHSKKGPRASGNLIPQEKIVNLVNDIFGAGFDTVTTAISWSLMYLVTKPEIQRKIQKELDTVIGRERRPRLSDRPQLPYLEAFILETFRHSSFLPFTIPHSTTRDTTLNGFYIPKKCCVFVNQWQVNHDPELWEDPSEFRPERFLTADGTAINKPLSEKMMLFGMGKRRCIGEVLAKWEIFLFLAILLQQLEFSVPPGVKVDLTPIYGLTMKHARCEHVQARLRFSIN
Sequence of DNA dC->dU-editing enzyme APOBEC-3G (Homo sapiens) (Q9HC16 whole entry, looked up): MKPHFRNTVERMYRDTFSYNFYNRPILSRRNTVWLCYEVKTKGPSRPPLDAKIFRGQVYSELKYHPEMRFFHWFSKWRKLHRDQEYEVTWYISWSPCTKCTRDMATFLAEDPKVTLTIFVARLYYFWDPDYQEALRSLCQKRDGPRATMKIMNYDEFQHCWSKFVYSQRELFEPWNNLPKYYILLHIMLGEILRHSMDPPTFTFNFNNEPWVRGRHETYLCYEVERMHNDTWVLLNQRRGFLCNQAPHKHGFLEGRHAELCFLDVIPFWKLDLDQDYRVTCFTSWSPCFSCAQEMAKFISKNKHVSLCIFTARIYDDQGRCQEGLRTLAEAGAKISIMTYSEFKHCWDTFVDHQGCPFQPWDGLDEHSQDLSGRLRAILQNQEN

For `CN(C(=O)Cc1ccc(Cl)c(Cl)c1)C(CN1CCCC1)c1cccc(N=C=S)c1` (stereo not drawn), the Potency result in [1] and in experiment [2] was “inactive” in each case.

On to `Fc1ccc(C(OCCN2CCN(C/C=C/c3ccccc3)CC2)c2ccc(F)cc2)cc1`, for which the Potency entry in [1] was “inactive”.

`O=C(NC1CCCCC1)c1cn(CCN2CCOCC2)c2cc(Cl)ccc2c1=O`: the Potency entry in experiment [1] and in experiment [2] was “inactive” each time.

Turning to `NC1(c2ccccc2Cl)CCCCC1=O` (stereo not drawn), the Potency entry in [1] and in [2] was “inactive” throughout.

For `CC(=O)C1=C(O)[C@@H]2[C@@H]3c4c[nH]c5cccc(c45)C[C@@H]3C(C)(C)N2C1=O`, the Potency is 12.6 µM (active) in [3] and > 46 µM (inactive) in experiment [4]. For the same molecule, the call in experiment [5] was inactive. Also, the Potency entry in [6], in experiment [7], in [8], in [1] and in experiment [2] was “inactive” each time.

For the molecule `Cc1[nH]c2ccc(Cl)cc2c1C1=CCNCC1`, the Potency entry in [1] is “inactive”. In addition, the Potency in [2] is 35.5 µM (active).

As to `N#Cc1c(Oc2cccc(OS(=O)(=O)CCCC(F)(F)F)c2)cccc1C(F)(F)F`, the Potency entry in experiment [1] and in experiment [2] was “inactive” each time.

Take `CCCCCCCCCCCCCCCCOC[C@@H](O)COP(=O)([O-])OCC[N+](C)(C)C`: the activity change, negative = inhibition in experiment [1] was 3.47% [at 6.83 µM] (inactive); in [2] it was 13.1% [at 3.88 µM] (inactive).

For the molecule `CCCCC[C@@H](/C=C/C=C\C/C=C\C/C=C\CCCC(=O)O)OO`, the activity change, negative = inhibition in experiment [1] was 15.4% [at 0.59 µM] (inactive); in experiment [2] it was -17.3% [at 0.478 µM] (inactive).

With `CN(CC(=O)N[C@H](CO)Cc1ccccc1)C(=O)[C@H](CCS(C)=O)NC(=O)[C@@H](N)Cc1ccc(O)cc1` (stereo partly drawn) (HELM PEPTIDE1{Y.[CS(=O)CC[C@H](N[*:1])C(=O)[*:2]].[Sar].[OC[C@H](Cc1ccccc1)N[*:1]]}$$$$V2.0), the figures for the activity change, negative = inhibition in [1] and in [2] were 16.9% [at 6.83 µM] (inactive) and -13.2% [at 3.88 µM] (inactive), respectively.

Regarding `COc1cccc2c1C13CC[N+]4(CC5CC5)CO[C@]1(CCC(=O)C3)C4C2`, the Potency result in experiment [1] and in [2] was “inactive” in each case.

With H-YPFVEPI-OH, the activity change, negative = inhibition was -10.5% [at 6.83 µM] (inactive) in experiment [1] and -11.8% [at 3.88 µM] (inactive) in experiment [2].

For the molecule `CCN1C[C@]2(COC)CC[C@H](OC)[C@@]34C5C[C@@H]6[C@@H](OC)C[C@@]7(OCO[C@@]7([C@@H](O)C23)[C@@H]14)C5[C@H]6OC` (stereo partly drawn), the Potency entry in [1] and in experiment [2] was “inactive” in each case.

As for `C[C@H](N)C(=O)N[C@@H](C)C(=O)N[C@@H](Cc1ccccc1)C(=O)CCl` (HELM PEPTIDE1{A.A.F.[ClC[*:1]]}$$$$V2.0), the Potency entry in experiment [1] and in experiment [2] was “inactive” in each case.

`O[C@@H]1CCCN2C[C@@H](O)[C@@H](O)C12` (stereo partly drawn): the Potency entry in [1] and in [2] was “inactive” each time.

`Cc1ccc2c(c1)Cc1c(C(=O)NC3CCCCC3)nn(-c3ccc(Cl)cc3Cl)c1-2`: the Potency result in experiment [1] and in [2] was “inactive” throughout.

As for `NC(=O)[C@@H]1CCCN1C(=O)[C@H](Cc1ccccc1)NC(=O)[C@@H]1CCCN1C(=O)[C@@H](N)Cc1ccc(O)cc1` (H-YPFP-NH2), the values for the activity change, negative = inhibition in experiment [1] and in [2] were 12.8% [at 6.83 µM] (inactive) and -13.2% [at 3.88 µM] (inactive), respectively.

In the case of H-YGGFLRKYPK-OH, the results for the activity change, negative = inhibition in experiment [1] and in [2] were 17.1% [at 6.83 µM] (inactive) and -17% [at 3.88 µM] (inactive), respectively.

Regarding `O=C(O)CCC(CP(=O)(O)O)C(=O)O` (stereo not drawn), the Potency result in experiment [1] and in experiment [2] was “inactive” in each case.

In the case of `CCCC[C@@H](C)[C@@H](OC(=O)C[C@@H](CC(=O)O)C(=O)O)[C@H](C[C@@H](C)C[C@H](O)CCCC[C@@H](O)C[C@H](O)[C@H](C)N)OC(=O)C[C@H](CC(=O)O)C(=O)O`, the Potency entry in [1] and in experiment [2] was “inactive” in each case.

In the case of `NCC(CC(=O)O)c1ccc(Cl)s1` (stereo not drawn), the Potency result in experiment [1] and in [2] was “inactive” each time.

For the molecule `Clc1ccc(C2CC3CCC2N3)cn1` (stereo not drawn), the Potency result in experiment [1] and in [2] was “inactive” throughout.

For `CCOc1cncc(/C=C/CCNC)c1`, the Potency result in experiment [1] and in experiment [2] was “inactive” in each case.

As to `COc1cc(OC2CCN(C(C)=O)CC2)ccc1C(=O)N1CCC(N2C(=O)OCc3ccccc32)CC1`, the Potency entry in experiment [1] and in experiment [2] was “inactive” throughout.

For `O[C@@H]1CCCC[C@@H]1N1CCC(c2ccccc2)CC1`, the Potency result in experiment [1] and in experiment [2] was “inactive” in each case.

Turning to `CCCCCCCCCCCCCCCCOC[C@H](COP(=O)([O-])OCC[N+](C)(C)C)OC(C)=O`, the activity change, negative = inhibition was -0.0514% [at 6.83 µM] (inactive) in experiment [1] and -28.3% [at 3.88 µM] (inactive) in experiment [2].

Regarding `N[C@]1(C(=O)O)CC[C@@H](C(=O)O)C1` (racemic), the Potency result in experiment [1] and in [2] was “inactive” in each case.

As to `CC(CN)CC(=O)O` (stereo not drawn), the Potency result in [1] and in [2] was “inactive” throughout.

Turning to `COc1ccc2c(c1O)-c1cc(O)cc3c1[C@@H](C2)N(C)CC3`, in [1], the Potency is 29.9 µM (active). In experiment [2], the Potency entry was “inactive”.

As to `CC(O)C(C)OC(=O)[C@@H]1C[C@@H]2c3cccc4c3c(cn4C(C)C)C[C@H]2N(C)C1` (stereo partly drawn), the activity change, negative = inhibition in [9] (at 57.5 µM (top of the series)) was 2.46% (inactive). In addition, the max response in experiment [9] (measured here: cell count channel max response) is -4.58%; in [9] (measured here: lipid channel max response), -0.261%. Besides, the Potency entry in experiment [1] and in experiment [2] was “inactive” each time.
